An excerpt weighted towards active compounds, which were near 2.3% of everything screened.
Mcl1 Noxa PPI = Mcl-1/Noxa binding inhibitors, primary screen, biochemical, TR-FRET, 1536-well; 1.5% of 220,000 active; inhibition, % at 21.7 µM; TR-FRET Mcl-1/Noxa peptide binding, 2 h;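 active means compounds that cut the protein-peptide binding signal by more than 50% relative to plate controls in a single-dose test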;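 further: His-tagged Mcl-1 with rhodamine Noxa BH3 peptide and terbium anti-His antibody; 0% = Mcl-1 plus Noxa peptide wells and 100% = peptide-only wells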
Target sequence (Q07820 whole entry, looked up): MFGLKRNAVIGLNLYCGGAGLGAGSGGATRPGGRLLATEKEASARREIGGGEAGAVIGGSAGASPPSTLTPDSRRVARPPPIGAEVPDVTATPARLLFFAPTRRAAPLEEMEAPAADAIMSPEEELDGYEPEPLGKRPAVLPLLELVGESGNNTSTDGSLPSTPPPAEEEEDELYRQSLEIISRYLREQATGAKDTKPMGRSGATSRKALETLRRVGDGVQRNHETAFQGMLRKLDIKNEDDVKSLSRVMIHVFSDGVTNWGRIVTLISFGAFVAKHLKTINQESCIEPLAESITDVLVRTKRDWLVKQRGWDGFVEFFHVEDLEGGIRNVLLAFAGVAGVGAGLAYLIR
Mcl1 Bid PPI = Mcl-1/Bid binding inhibitors, primary screen, biochemical, TR-FRET, 1536-well; Induced myeloid leukemia cell differentiation protein Mcl-1 (Homo sapiens), Q07820; TR-FRET Mcl-1/Bid-Dy647 peptide binding; inhibition, % at 21.7 µM; 0.97% of 220,000 active; AID 1021, 2008;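 active means compounds that cut the binding signal by more than half at the single screening dose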;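 further: His-tagged Mcl-1 with europium anti-His antibody binding Bid BH3 peptide; 0% = Mcl-1 plus peptide wells and 100% = peptide-only wells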
Bcl-xL primary = inhibitors of human Bcl-xL, primary screen, biochemical, fluorescence polarization, HTS; GST-Bcl-xL / FITC-Bim BH3 peptide fluorescence polarization; inhibition, % at 10.9 µM; 0.7% of 320,000 active;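 active means inhibition above the mean of all tested compounds plus 3 SD, cutoff set per campaign, cut at about 30% in these data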;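 further: 0% = DMSO wells and 100% = unlabeled Bim-BH3 peptide competitor; inhibitors lower millipolarization by displacing the labeled peptide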
Target sequence (Q07817 whole entry, looked up): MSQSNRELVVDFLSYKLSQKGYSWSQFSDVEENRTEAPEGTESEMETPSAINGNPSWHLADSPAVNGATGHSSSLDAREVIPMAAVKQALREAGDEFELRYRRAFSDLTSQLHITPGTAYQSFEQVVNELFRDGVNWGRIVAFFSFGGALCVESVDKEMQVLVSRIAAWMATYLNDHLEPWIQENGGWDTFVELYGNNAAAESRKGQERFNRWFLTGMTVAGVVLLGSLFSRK
MCL1-BIM inh = inhibitors of MCL1 binding to BIM-BH3, primary screen, biochemical, fluorescence polarization | Induced myeloid leukemia cell differentiation protein Mcl-1 (Homo sapiens), Q07820 | GST-MCL1 / FITC-Bim-BH3 fluorescence polarization | inhibition, % at 10.9 µM | 0.68% of 320,000 active | AID 2057, 2009;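 active means inhibition above the mean inhibition of all tested compounds plus 3 SD, set per campaign, cut at about 40% in these data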;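 further: 0% = DMSO wells and 100% = unlabeled Bim-BH3 peptide control; higher means more loss of mP so more displacement of Bim peptide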
GLD-1 TGE inh = GLD-1/TGE RNA complex disruptors, primary screen, biochemical, fluorescence polarization; Female germline-specific tumor suppressor gld-1 (Caenorhabditis elegans), Q17339; inhibition, % at 5.96 µM; 0.44% of 320,000 active; purified GLD-1 + fluorescein TGE RNA;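 active means percent inhibition above a per-plate cutoff, the plate mean of test compounds plus 3 SD, cut at about 30% in these data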;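 further: 0% = DMSO wells with GLD-1 and probe and 100% = wells lacking GLD-1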
Mcl-1 Bim block = inhibitors of Bim peptide binding to Mcl-1, primary screen, biochemical, bead-based flow cytometry, multiplex; 0.1% of 190,000 active; Induced myeloid leukemia cell differentiation protein Mcl-1 (Homo sapiens), Q07820; Bim peptide-Mcl-1 binding; AID 1009, 2008; inhibition, % at 10 µM; in the data active means inhibition above about 40%;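 further: 0% = no compound tracer wells and 100% = peptide blocker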
Bcl-xL conf = Bcl-xL inhibitors blocking Bim BH3 binding, confirmation, counter-screen for MCL1 inhibitor project, biochemical, fluorescence polarization; 54% of 1,700 active; shares compounds with MCL1-BIM inh; GST-Bcl-xL / FITC-Bim BH3 peptide FP binding; inhibition, % at 10.9 µM;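 active means inhibition above a cutoff equal to the mean inhibition of all tested compounds plus 3 SD, cut at about 30% in these data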;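 further: 0% = DMSO wells and 100% = unlabeled Bim BH3 control peptide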
MCL1 inh confirm = inhibitors of MCL1 binding to BIM-BH3, confirmation, biochemical, fluorescence polarization, triplicate; inhibition, % at 10.9 µM; 61% of 1,700 active; shares compounds with MCL1-BIM inh; GST-MCL1 / FITC-Bim-BH3 fluorescence polarization;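 active means inhibition above the average of all tested compounds plus 3 SD, cut at about 40% in these data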;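 further: 0% = DMSO wells and 100% = unlabeled Bim-BH3 control peptide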
Numbers without * were called inactive; . = not tested or not shown; + = active, no number.

SMILES | Mcl1 Noxa PPI | Mcl1 Bid PPI | Bcl-xL primary | MCL1-BIM inh | GLD-1 TGE inh | Mcl-1 Bim block | Bcl-xL conf | MCL1 inh confirm
O=C1/C(=C/c2ccc(N3CCOCC3)o2)SC(=Nc2ccccc2)N1CCc1c[nH]c2ccccc12 | 38 | -63 | -77 | -104 | 10 | -21 | . | .
Cc1ccc(-c2nc3ccc(Cl)cc3c(=O)n2O)cc1 | . | . | -2 | -3 | -9 | . | . | .
CNc1ccc2c3c(cccc13)C(=O)N(C)C2=O | . | . | 178* | + | 119* | . | + | +
O=C(CN(C(=O)c1ccccc1Cl)N1C(=O)CCCC1=O)c1ccc(Cl)cc1 | 5 | -7 | 5 | 10 | 2 | 0 | . | .
COc1cccc(Cn2c(=S)[nH]c3ccc(N4CCOCC4)cc3c2=O)c1 | 23 | -36 | 19 | 41* | 3 | 1 | -24 | -19
Cc1cccc(NC(=O)CSCC(=O)Nc2ccc(S(=O)(=O)N3CCOCC3)cc2)c1 | . | . | -1 | -1 | -4 | . | . | .
N#Cc1c(-c2ccco2)cc(-c2ccccn2)nc1N | 66* | -19 | 20 | 43* | 23 | 3 | 14 | 15
O=C1NC(=S)SC1=C1CCCC1 | 31 | -5 | 12 | 44* | -7 | -3 | 26 | 60*
CC(N=Cc1cccc(O)c1O)c1ccccc1 (centres undefined) | 52* | -10 | 33* | 66* | 15 | -9 | 32* | 71*
COC(=O)c1ccc(-n2c(C)ccc2-c2ccccc2)cc1 | 0 | -28 | -4 | -11 | -3 | 0 | . | .
Cc1ccc(C2C(C(=O)c3cc4ccccc4o3)=C(O)C(=O)N2CCN2CCOCC2)cc1 (centres undefined) | . | . | 2 | -7 | 3 | . | . | .
NCc1cc2c3c(c1)CCCN3CCC2 | . | . | 16 | 11 | 3 | . | . | .
O=C1C=C(Nc2ccccc2O)c2ccccc2C1=O | 11 | -23 | 83* | 100* | 99* | -1 | 15 | 16
CC(C)Oc1ccc(CC(=O)NNC(=S)Nc2ccccc2)cc1 | -48 | -143 | 7 | 186* | 0 | . | -29 | -53
Cc1ccc(C)n1-c1sc2c(c1C(=O)O)CCCC2 | 37 | -56 | 20 | 70* | -6 | -3 | 17 | 49*
Cc1c(Cl)cccc1Nc1nc(N)nc(CSc2nc3ccccc3s2)n1 | 10 | 15 | 5 | 8 | 5 | 0 | . | .
O=C(O)c1ccc(-c2ccc(/C=c3/sc4nc5ccccc5n4c3=O)o2)cc1Cl | . | . | 14 | 40* | -7 | . | -13 | -21
COc1cc(NC(C)CCCN)c2ncccc2c1 (centres undefined) | . | . | 44* | 53* | -47 | . | 32* | 50*
COC(=O)N/N=C/c1cc(N=Nc2ccccc2)ccc1O | -14 | -15 | 3 | 7 | 7 | . | . | .
CC1(OC(=O)c2cccs2)C(=O)C=C2C=C3CCCN3C=C2C1=O (centres undefined) | 72* | -64 | 24 | 63* | 11 | . | 44* | 63*
CN1C(=O)/C(=C/c2ccc(-c3ccccc3[N+](=O)[O-])o2)SC1=Nc1ccc(Cl)c(C(=O)O)c1 | 108* | 34 | 44* | 74* | 25 | 47* | 23 | 40
O=C(N/N=C/c1ccc(F)cc1)c1cc(-c2ccco2)nc2ccccc12 | 104* | 98* | 11 | 64* | 6 | -1 | 33* | 80*
O=C1c2cccc3c(O)ccc(c23)C(=O)N1c1ccc(Cl)cc1 | . | . | + | + | + | . | + | +
O=C(OCc1nc2ccsc2c(=O)[nH]1)c1cc(Br)c(Br)s1 | . | . | 5 | 1 | 1 | . | . | .
CCOc1ccc(C2OC34CCCCC3C(C#N)(C#N)C2(C#N)C(=N)O4)cc1OC (centres undefined) | 12 | -33 | 143* | 167* | 130* | -1 | 107* | 133*
SMILES | Mcl1 Noxa PPI | Mcl1 Bid PPI | Bcl-xL primary | MCL1-BIM inh | GLD-1 TGE inh | Mcl-1 Bim block | Bcl-xL conf | MCL1 inh confirm
COCCCNc1c2c3c(cccc3[nH]c1=O)C(=O)c1ccccc1-2 | -190 | -23 | 117* | 124* | 75* | 9 | 126* | 137*
CC(/C=C1\SC(=S)N(c2ccc(C(=O)O)cc2)C1=O)=C\c1ccccc1 | 84* | 21 | 6 | 48* | 6 | . | 7 | 9
O=C(c1ccccc1F)N(Cc1nc2ccccc2c(=O)[nH]1)C1CCCC1 | 19 | -17 | 4 | 7 | 9 | 0 | . | .
COc1cc2c3nnc(-c4ccc(F)cc4)c-3cn(Cc3ccc(F)cc3)c2cc1OC | -43 | -36 | 72* | 58* | -11 | 0 | 84* | 83*
O=C(NCCO)Nc1ccc2nsnc2c1 | -13 | 5 | 6 | 2 | -6 | 4 | . | .
COc1ccc2nc(-c3ccco3)c(-c3ccco3)nc2c1 | 101* | 26 | 49* | 88* | 23 | 3 | 76* | 126*
CCc1c(C)sc2nc3c(C(=O)N4CCOCC4)cc(C(=O)c4cc(F)ccc4O)cn3c(=O)c12 | -3 | -13 | 7 | -2 | 3 | 1 | . | .
Cc1cccc(-n2c(O)c(C=Nc3ccccc3O)c3ccccc3c2=O)n1 | 24 | -109 | 10 | 2 | -15 | . | . | .
CCN(CC)C(=O)c1nc[nH]c1C(=O)N1CCC(C)CC1 | . | . | . | . | 0 | . | . | .
Cc1cc(C)c(S(=O)(=O)NC2CCN(Cc3ccccc3)CC2)c(C)c1 | -21 | -30 | 3 | 10 | 9 | . | . | .
CCN1CCc2c(sc(N)c2C(N)=O)C1 | 14 | -145 | 61* | 64* | 23 | 12 | 30 | 34
CC(C)(C)c1ccc(C(=O)N2CCN(CCNC(=O)C(=O)NCc3ccc(Cl)cc3)CC2)cc1 | . | . | 6 | 2 | 2 | . | . | .
CC(=O)c1ccc2c3c(cccc13)C(=O)N(c1c(C)nn(C)c1C)C2=O | 14 | -44 | 11 | -19 | 8 | 4 | . | .
CC(Sc1ncnc2sc(-c3ccccc3)cc12)C(=O)NCC1CCCO1 (centres undefined) | . | . | 4 | 13 | -7 | . | . | .
